Measurements: PubChem BioAssay AID493115 (The Scripps Research Institute Molecular Screening Center, 2011)
The other results are listed elsewhere or left out.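 Rule for the calls: active = mean activation above a set limit carried over from the earlier primary screen; inactive = the rest.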

Biological target: Caspase-7 (Homo sapiens) (UniProt P55210)
Assay: activation of procaspase-7 enzyme – biochemical, absorbance, human, dual procaspase-3/-7 activator project, confirmation (AID 493115);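 note: 0% = DMSO only and 100% = DMSO with added 5 µM PC-7 enzyme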
Conditions: recombinant procaspase-7, Ac-DEVD-pNA absorbance 405 nm; at 8.5 µM; hits give high values; D23A/D198A/D206A mutant that cannot self-cleave

Sequence of Caspase-7 (Homo sapiens) (P55210 whole entry D23A/D198A/D206A): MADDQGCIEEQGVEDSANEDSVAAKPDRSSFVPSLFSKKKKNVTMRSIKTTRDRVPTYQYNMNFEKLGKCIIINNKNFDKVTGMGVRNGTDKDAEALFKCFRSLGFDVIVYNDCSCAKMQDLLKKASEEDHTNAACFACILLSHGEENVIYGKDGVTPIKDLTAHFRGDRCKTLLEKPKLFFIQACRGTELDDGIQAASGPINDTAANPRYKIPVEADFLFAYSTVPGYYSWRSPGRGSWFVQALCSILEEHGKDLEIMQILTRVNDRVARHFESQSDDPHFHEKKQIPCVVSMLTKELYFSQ

activation, inactive:
COc1ccccc1N=Cc1c(O)c2ccccc2oc1=O -13.5%
CC(=O)Oc1ccc2c(C)c(CC(C)O)c(=O)oc2c1 (stereo not given) -34%
COc1ccc(/C=N/Nc2nc3ccccc3c(=O)[nH]2)cc1 0.2%
COc1ccc2sc(-c3ccc(S(C)(=O)=O)cc3)c(C#Cc3cncn3C)c2c1 -34.2%
COc1ccc(Nc2ncc(C(=O)N3CCN(c4ccccc4OC)CC3)c3ccccc23)cc1 2.22%
CCOC(=O)C1(CCOC)CCN(Cc2cc3ccccc3s2)CC1 2.06%
CCCCOC(=O)Cn1c(=O)n(CC(=O)OCCCC)c2cc(C)ccc21 0.05%
COc1ccc(-c2onc3ccc(C(C)=O)cc23)cc1 -35.4%
O=C1OCCN1C(=O)[C@H]1[C@H](c2ccc(F)cc2)C(c2ccccc2)=NN1c1ccc(Br)cc1 -35.1%
COc1ccc(Nc2ncnc3sc(-c4ccccc4)cc23)c(OC)c1 -12.6%
Fc1ccc(N2N=C(c3cccs3)CC2c2ccco2)c(F)c1 (stereo not given) -34.9%
CC1(C)Cc2c(C#N)c(SCc3nc4ccccc4[nH]3)nc(N3CCOCC3)c2CO1 -34.3%
CCN(CC)c1ccc2oc(=O)c(C)nc2c1 -21%
CNS(=O)(=O)c1cccc(C(=O)NC2CCCc3ccccc32)c1 (stereo not given) 0.28%
Nc1cccc2c1C(=O)N(Cc1nnc(-c3ccccc3Br)o1)C2=O -35.8%
